Consider 15 compounds from PubChem BioAssay (NCI).

Test systems include SR leukemia; RPMI-8226 leukemia; OVCAR-8 ovarian; OVCAR-5 ovarian; OVCAR-4 ovarian; SK-OV-3 ovarian; OVCAR-3 ovarian; HS 578T breast; NCI/ADR-RES ovarian; IGROV1 ovarian.
What all share (experiment): NCI-60 one-dose screen, 48 h (100 = growth as untreated, 0 = no growth, -100 = all killed)
Settings in all cases: 10 µM unless noted

Compounds without any hit were thinned out: in the full panel of roughly 83,000, 20% have a hit.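 Plates (96-well) were seeded with cells, treated with compound at one concentration, and incubated for 48 hours before percent growth was determined.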 A number with no mark means an inactive call. Active and inactive are the calls of the source. Rule for the calls: active = growth percent below 10; inactive = the rest.

On to `CCCCn1c(=O)[nH]c(N)c([C@@H]2c3c([nH]c(=O)n(CCCC)c3=O)Oc3ccc4ccccc4c32)c1=O`, for which the growth was 9.35% (active) in the assay with SR leukemia; 77.8% in the assay with RPMI-8226 leukemia; 7.15% (active) in the assay with OVCAR-8 ovarian; 92.3% with OVCAR-5 ovarian; 86.2% with OVCAR-4 ovarian; 85% with SK-OV-3 ovarian. Besides, the growth in the assay with OVCAR-3 ovarian was -92.1% (active); in the assay with HS 578T breast, 103%; with NCI/ADR-RES ovarian it was 9.83% (active).
Consider `N#Cc1nc(-c2ccccc2)oc1S(=O)(=O)N1CCN(c2ccccc2)CC1`, for which the growth with SR leukemia was 14.7%; with RPMI-8226 leukemia, 63.4%; with OVCAR-8 ovarian, 81.3%; with OVCAR-5 ovarian, 112%; in the assay with OVCAR-4 ovarian, 99.5%; in the assay with IGROV1 ovarian, 78.9%. Moreover, the growth was 111% with OVCAR-3 ovarian, 102% with HS 578T breast and 97.5% with NCI/ADR-RES ovarian.
Turning to `C=C(C)[C@@H]1CC[C@]2(CO)CC[C@]3(C)[C@H](CC[C@@H]4[C@@]5(C)CC[C@H](NCO)C(C)(C)[C@@H]5CC[C@]43C)[C@@H]12`, the growth is -29.5% (active) with SR leukemia; -42% (active) in the assay with RPMI-8226 leukemia; -43.8% (active) in the assay on OVCAR-8 ovarian; -91.2% (active) in the assay on OVCAR-5 ovarian; -93.7% (active) with OVCAR-4 ovarian; -94.1% (active) with IGROV1 ovarian. Moreover, the growth with OVCAR-3 ovarian was -81.9% (active); with HS 578T breast, -58.3% (active); in the assay with NCI/ADR-RES ovarian it was -53.6% (active).
For the compound `COc1ccc(C2CC(c3ccc(Nc4nc(Nc5ccccc5)nc(Nc5ccccc5)n4)cc3)=NN2C(C)=O)cc1` (stereo not given), the growth in the assay with SR leukemia is 88.2%; with RPMI-8226 leukemia, 73.7%; in the assay with OVCAR-8 ovarian, 83%; with OVCAR-5 ovarian, 104%; in the assay with OVCAR-4 ovarian, 89.7%; with SK-OV-3 ovarian it was 124%. Further, the figures for the growth in the assay on OVCAR-3 ovarian, with HS 578T breast and in the assay on NCI/ADR-RES ovarian were 91.4%, 102% and 89.7%, respectively.
Take `O=C(c1nn(-c2ccccc2)c2c1CC(NCc1ccc(F)cc1)CC2)N1CCCCC1` (stereo not given): the growth was 94.6% in the assay with SR leukemia; 110% in the assay on RPMI-8226 leukemia; 97% with OVCAR-8 ovarian; 103% with OVCAR-5 ovarian; 99.2% in the assay on OVCAR-4 ovarian; 97.7% in the assay with IGROV1 ovarian. Also, the growth was 104% in the assay on OVCAR-3 ovarian, 107% in the assay with HS 578T breast and 93.9% in the assay on NCI/ADR-RES ovarian.
On to `c1ccc(-c2oc(-c3ccccc3)c(CN3CCCCC3)c2CN2CCCCC2)cc1`, for which the growth was -2.07% (active) in the assay on SR leukemia; -6.38% (active) in the assay with RPMI-8226 leukemia; 33% in the assay with OVCAR-8 ovarian; 50.3% in the assay on OVCAR-5 ovarian; 11.9% in the assay with OVCAR-4 ovarian; 44.7% with IGROV1 ovarian. In addition, the growth was 23.4% with OVCAR-3 ovarian, 34.3% in the assay on HS 578T breast and 39.8% in the assay on NCI/ADR-RES ovarian.
Regarding `O=C1c2ccc3c4c5ccc(c24)C(=O)N1CCCOCCCCOCCCNCc1ccc(cc1)CNCCCOCCCCOCCCN(C3=O)C5=O`, the growth was -10.9% (active) in the assay on SR leukemia; 3.9% (active) with RPMI-8226 leukemia; -29.6% (active) in the assay on OVCAR-8 ovarian; -63.3% (active) in the assay on OVCAR-5 ovarian; -97.8% (active) in the assay with OVCAR-4 ovarian; -78.4% (active) with IGROV1 ovarian. The growth in the assay on OVCAR-3 ovarian was -27.2% (active); in the assay on HS 578T breast, 85.6%; in the assay on NCI/ADR-RES ovarian it was 90%.
Consider `Cc1cc(C(=O)O)c(C)n1-c1cccc(C(=O)O)c1`, for which the growth in the assay on SR leukemia was 62.6%; with RPMI-8226 leukemia it was 107%; with OVCAR-8 ovarian, 73.4%; in the assay on OVCAR-5 ovarian, 66.4%; in the assay with OVCAR-4 ovarian it was 91.4%; in the assay with IGROV1 ovarian, 56.9%. The growth in the assay with OVCAR-3 ovarian was 121%; with HS 578T breast, 92.5%; in the assay with NCI/ADR-RES ovarian it was 72.1%.
With `Cc1ccc(/C=C2\COc3ccc(O)cc3C2=O)cc1`, the growth in the assay on SR leukemia is 12.7%; in the assay on RPMI-8226 leukemia, -1.31% (active); with OVCAR-8 ovarian, 91.7%; with OVCAR-5 ovarian, 102%; in the assay on OVCAR-4 ovarian it was 93.3%; in the assay on SK-OV-3 ovarian, 126%. In addition, the figures for the growth in the assay with OVCAR-3 ovarian, in the assay with HS 578T breast and in the assay with NCI/ADR-RES ovarian were 101%, 97.5% and 101%, respectively.
`COc1ccc(C2=C(Nc3ccc(C(=O)Nc4ccccc4)cc3)C(=O)N(C)C2=O)cc1`: the growth in the assay on SR leukemia was 66.6%; in the assay with RPMI-8226 leukemia, 82.1%; in the assay with OVCAR-8 ovarian it was 91.5%; in the assay on OVCAR-5 ovarian, 100%; in the assay on OVCAR-4 ovarian it was 97.4%; in the assay with IGROV1 ovarian, 97.7%. In addition, the growth in the assay with OVCAR-3 ovarian was 109%; with HS 578T breast, 110%; in the assay with NCI/ADR-RES ovarian it was 87%.
For `O=C(CN1CCOCC1)Nc1nc(-c2cc3ccccc3oc2=O)cs1`, the growth was 102% with SR leukemia; 104% in the assay on RPMI-8226 leukemia; 99.4% with OVCAR-8 ovarian; 95.5% in the assay with OVCAR-5 ovarian; 102% with OVCAR-4 ovarian; 87.9% with IGROV1 ovarian. Moreover, the growth in the assay on OVCAR-3 ovarian is 105%; with HS 578T breast, 92.8%; in the assay with NCI/ADR-RES ovarian, 103%.
For `CC(=O)N1N=C(c2ccc(Nc3nc(Nc4ccccc4)nc(Nc4ccccc4)n3)cc2)CC1c1cccc([N+](=O)[O-])c1` (stereo not given), the growth in the assay with SR leukemia is 83.8%; in the assay with RPMI-8226 leukemia it was 68%; with OVCAR-8 ovarian it was 92.6%; in the assay on OVCAR-5 ovarian it was 87.6%; with OVCAR-4 ovarian, 91.2%; in the assay with SK-OV-3 ovarian, 103%. Besides, the growth in the assay on OVCAR-3 ovarian was 98.1%; in the assay with HS 578T breast, 88.6%; in the assay on NCI/ADR-RES ovarian, 94.7%.
Take `CSc1nc(N)c(NS(=O)(=O)c2ccc(C(C)=O)cc2)c(=O)[nH]1`: the growth was 119% with SR leukemia; 110% in the assay on RPMI-8226 leukemia; 107% with OVCAR-8 ovarian; 104% with OVCAR-5 ovarian; 117% in the assay with OVCAR-4 ovarian; 117% in the assay with SK-OV-3 ovarian. Further, the growth in the assay with OVCAR-3 ovarian is 105%; in the assay on HS 578T breast it was 105%; in the assay with NCI/ADR-RES ovarian it was 96.8%.
With `CCOC(=O)C/C(=N\Nc1cc(=O)[nH]c2ccc(Br)cc12)C(=O)OCC`, the growth in the assay with SR leukemia was 40.8%; in the assay with RPMI-8226 leukemia it was 83.2%; in the assay with OVCAR-8 ovarian it was 98.6%; in the assay on OVCAR-5 ovarian, 99.6%; with OVCAR-4 ovarian, 96.6%; in the assay with SK-OV-3 ovarian it was 105%. Moreover, the growth in the assay on OVCAR-3 ovarian is 100%; with HS 578T breast, 92%; in the assay on NCI/ADR-RES ovarian, 93.4%.
As for `COc1ccc(Nc2nnc(-c3ccc(OC)c(OC)c3)o2)cc1`, the growth was 86.6% with SR leukemia; 92.1% in the assay with RPMI-8226 leukemia; 90.9% with OVCAR-8 ovarian; 100% in the assay on OVCAR-5 ovarian; 89.2% in the assay on OVCAR-4 ovarian; 98% in the assay on SK-OV-3 ovarian. Further, the growth with OVCAR-3 ovarian was 91.4%; with HS 578T breast, 94.2%; in the assay with NCI/ADR-RES ovarian, 89.2%.
